# Laboratory results: the supplement of paper PMC3334620
# The full ranking holds about 33,000 sequences; the median of “E-score (-0.5 to 0.5)” is about -0.035, and the highest 2% start at about 0.34. Only a selection was taken, and the highest values are over-represented in it overall.
# Biological target: T1, Mot3 (UniProt P54785)
# T1 sequence: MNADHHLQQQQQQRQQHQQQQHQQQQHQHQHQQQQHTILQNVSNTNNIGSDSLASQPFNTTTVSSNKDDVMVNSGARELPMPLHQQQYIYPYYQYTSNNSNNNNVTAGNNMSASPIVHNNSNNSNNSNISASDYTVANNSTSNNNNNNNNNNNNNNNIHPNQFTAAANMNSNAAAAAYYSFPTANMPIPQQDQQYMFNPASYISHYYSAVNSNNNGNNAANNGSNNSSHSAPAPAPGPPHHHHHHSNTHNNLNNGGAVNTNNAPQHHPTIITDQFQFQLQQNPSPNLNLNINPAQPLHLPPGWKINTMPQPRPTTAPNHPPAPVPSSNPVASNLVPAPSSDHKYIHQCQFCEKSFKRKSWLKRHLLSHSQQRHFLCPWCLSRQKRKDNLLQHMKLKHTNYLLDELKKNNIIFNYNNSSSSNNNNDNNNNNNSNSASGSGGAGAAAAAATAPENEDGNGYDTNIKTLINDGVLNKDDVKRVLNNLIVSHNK
# Test: PBM E-score (8-mer binding enrichment) (E-score (-0.5 to 0.5)); higher = stronger / more preferred TF binding
# Settings: protein concentration: 200 nM; construct: GST-full length
# Procedure, shortened: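 Yeast transcription factors carrying a GST tag, as full-length proteins or DNA-binding domains, were produced by PURExpress in vitro transcription/translation. About 100-200 nM protein was applied to universal all-10-mer Agilent arrays, double-stranded by primer extension on fresh or once-stripped slides. Bound protein was detected with fluorescent anti-GST, and scans were normalised with masliner. The Universal PBM Analysis Suite gave each ungapped eight-base word, pooled with its reverse complement, an E-score, a modified Wilcoxon-Mann-Whitney statistic.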
row,Sequence,PBM E-score
1,AGCTATGC,-0.0718
2,AGTAAAAA,0.16
3,AGGCTGTC,-0.15
4,ATTACAAC,0.286
5,TCCTGTAA,0.338
6,CAGTGTTA,0.212
7,CGAAGTAA,0.174
8,GGAAACGA,0.0799
9,TAAAGGCA,0.481
10,CAACATGG,0.337
11,CGGTAATC,-0.149
12,CTACACGC,0.356
13,CTGTAACA,0.182
14,CTAGGAAC,0.372
15,CGAACTAA,0.031
16,AGGTAACC,0.321
17,GTGTGTTA,0.348
18,AACACGTC,0.316
19,GACACGTA,0.26
20,AAGTAGGA,0.2
21,GATGTATA,0.195
22,GTCGCAAA,0.0742
23,CTCCAAAA,-0.179
24,AATGCCTG,0.352
25,CAACAGTG,-0.0633

row,Sequence,PBM E-score
1,CTCGTGGA,-0.234
2,GTCCGGAC,0.0843
3,TAAGGATA,-0.102
4,AGATTACT,0.101
5,AGGAACGA,0.44
6,TTCAGGAA,0.337
7,GACATGCA,0.203
8,CCAAAGTC,-0.189
9,CAAGGATG,0.121
10,CCGGATGC,-0.24
11,GCGCGTAA,0.34
12,AGGCCTGA,-0.288
13,TACAGTCA,0.191
14,GCCCGGTA,-0.0651
15,CCATCTCA,-0.228
16,ACTGGTGG,-0.246
17,GTCGAGCA,-0.114
18,CCCTGGCC,-0.264
19,AGGCACAA,0.489
20,AGGGTCAA,-0.0327
21,AGCATAAC,0.0259
22,ACTACACG,0.386
23,ACTAGGTG,0.125
24,AGATAGTC,-0.0427
25,GCGTCCCC,-0.362

row,Sequence,PBM E-score
1,ATGACCAG,0.199
2,AGGAGTAC,0.171
3,TAATTATA,0.206
4,AAGGTATG,0.0554
5,GAAGCCAC,-0.196
6,CGTACCTA,0.395
7,CGCCTTGA,-0.0273
8,ATACGGTC,-0.061
9,CGTAGGAC,-0.166
10,AAAGGCAT,0.39
11,CAGATCGA,-0.213
12,ACACGTTG,0.305
13,CCTTGTAC,0.272
14,TCAGACCA,-0.201
15,ACTTTTCC,0.0601
16,GACAGCCA,-0.186
17,GGGCCCAC,-0.255
18,AGGATTGC,-0.0652
19,GTAAGTAA,0.169
20,AGGGAAAT,-0.0244
21,AGCACCGG,-0.32
22,GACCTAAA,-0.086
23,CGCACTGC,-0.0709
24,ACCCCTTC,0.129
25,ATTACGCG,0.377

row,Sequence,PBM E-score
1,AACGGTTC,-0.172
2,ATGGAAGC,-0.191
3,AAGCCCCT,-0.195
4,CGAGAACG,-0.206
5,CCACAAGG,0.094
6,AACAGAAT,0.0192
7,CATGTTAA,0.411
8,CCCAGGAC,-0.288
9,CACGCTTC,0.146
10,AAAGGCTG,0.0993
11,CGCTCAGA,0.0235
12,GGATTACA,0.371
13,AGAGCCTG,0.341
14,AACGTGTA,0.415
15,AGTGTTAG,0.0278
16,TAGTTCCA,0.00515
17,AAGGTAAC,0.339
18,GTGACACA,0.0545
19,ACGGCAAG,-0.116
20,AAGGTAGC,0.149
21,GAGAAGGC,0.258
22,CGTGCCCC,0.00946
